What was measured:
Assay in all cases: log2 ratio of Biotin-Ahx-Ub-VS probe labelling (fragment/DMSO); higher = less target engagement (more negative = stronger competition), active = hit call of the paper (q ≤ 0.05, log2 ratio ≤ -1)
Conditions in all cases: compound concentration: 200 uM; treatment time: 3 h
[1] = molecular target: T1, USP42 (UniProt Q9H9J4)
T1 sequence (whole entry): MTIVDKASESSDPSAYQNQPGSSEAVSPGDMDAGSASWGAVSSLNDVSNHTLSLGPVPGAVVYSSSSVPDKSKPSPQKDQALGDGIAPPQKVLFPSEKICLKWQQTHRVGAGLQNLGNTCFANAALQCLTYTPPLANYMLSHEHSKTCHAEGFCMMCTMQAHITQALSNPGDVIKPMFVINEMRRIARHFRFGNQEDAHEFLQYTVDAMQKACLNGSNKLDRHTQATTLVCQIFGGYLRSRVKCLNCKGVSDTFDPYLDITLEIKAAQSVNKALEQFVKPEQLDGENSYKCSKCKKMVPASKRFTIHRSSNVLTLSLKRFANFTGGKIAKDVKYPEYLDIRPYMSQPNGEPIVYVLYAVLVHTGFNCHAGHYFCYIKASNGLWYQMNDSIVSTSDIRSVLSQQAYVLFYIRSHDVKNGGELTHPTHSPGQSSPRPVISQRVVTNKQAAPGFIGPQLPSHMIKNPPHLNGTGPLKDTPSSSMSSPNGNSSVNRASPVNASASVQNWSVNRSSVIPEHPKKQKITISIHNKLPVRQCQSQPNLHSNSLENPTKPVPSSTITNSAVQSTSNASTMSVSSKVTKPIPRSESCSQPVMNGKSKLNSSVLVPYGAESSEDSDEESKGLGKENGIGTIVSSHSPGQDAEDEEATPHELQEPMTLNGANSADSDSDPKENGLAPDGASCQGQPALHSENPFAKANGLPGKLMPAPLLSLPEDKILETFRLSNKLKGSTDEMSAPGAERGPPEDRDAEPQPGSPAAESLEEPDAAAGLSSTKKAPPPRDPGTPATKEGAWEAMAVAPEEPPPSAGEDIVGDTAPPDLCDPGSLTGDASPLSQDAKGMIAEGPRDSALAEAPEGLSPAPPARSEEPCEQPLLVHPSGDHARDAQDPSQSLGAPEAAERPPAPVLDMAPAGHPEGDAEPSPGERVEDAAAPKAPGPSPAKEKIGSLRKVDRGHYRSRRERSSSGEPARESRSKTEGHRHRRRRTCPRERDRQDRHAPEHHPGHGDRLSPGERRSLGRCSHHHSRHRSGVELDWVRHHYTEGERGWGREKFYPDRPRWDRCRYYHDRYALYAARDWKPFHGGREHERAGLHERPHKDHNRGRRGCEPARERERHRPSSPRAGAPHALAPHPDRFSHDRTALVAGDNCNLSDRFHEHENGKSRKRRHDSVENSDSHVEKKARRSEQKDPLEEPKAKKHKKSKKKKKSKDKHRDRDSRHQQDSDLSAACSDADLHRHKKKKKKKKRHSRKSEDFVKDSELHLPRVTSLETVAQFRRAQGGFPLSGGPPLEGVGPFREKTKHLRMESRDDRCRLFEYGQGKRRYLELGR
Summary of the method: (§1)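 Global-median-normalised Spectronaut label-free quantities were compared by unpaired t-test, and values are average log2 ratios of fragment over vehicle. Only proteins with ≥2 unique peptides were used. HEK293T lysate (495 µg per sample) was treated in triplicate with fragment at 200 µM or vehicle for 3 h and then with Biotin-Ahx-Ub-VS at 0.5 µM final for 1 h. Labelled DUBs were then NeutrAvidin-enriched, digested with LysC and trypsin, and run by diaPASEF LC-MS/MS.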

[2] = molecular target: USP46 (UniProt P62068)
USP46, sequence (P62068 whole entry): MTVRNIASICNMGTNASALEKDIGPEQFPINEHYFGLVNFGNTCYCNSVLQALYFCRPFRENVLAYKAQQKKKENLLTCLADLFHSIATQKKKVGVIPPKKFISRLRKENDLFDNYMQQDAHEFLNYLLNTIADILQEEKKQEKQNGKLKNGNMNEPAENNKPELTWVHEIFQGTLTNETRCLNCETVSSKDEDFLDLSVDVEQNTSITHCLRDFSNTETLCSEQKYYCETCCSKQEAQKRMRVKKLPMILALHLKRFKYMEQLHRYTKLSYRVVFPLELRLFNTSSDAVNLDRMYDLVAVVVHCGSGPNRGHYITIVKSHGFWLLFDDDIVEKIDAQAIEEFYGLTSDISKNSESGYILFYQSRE
Summary of the method: as §1

[3] = molecular target: T2, USP47 (UniProt Q96K76)
T2 sequence (whole entry): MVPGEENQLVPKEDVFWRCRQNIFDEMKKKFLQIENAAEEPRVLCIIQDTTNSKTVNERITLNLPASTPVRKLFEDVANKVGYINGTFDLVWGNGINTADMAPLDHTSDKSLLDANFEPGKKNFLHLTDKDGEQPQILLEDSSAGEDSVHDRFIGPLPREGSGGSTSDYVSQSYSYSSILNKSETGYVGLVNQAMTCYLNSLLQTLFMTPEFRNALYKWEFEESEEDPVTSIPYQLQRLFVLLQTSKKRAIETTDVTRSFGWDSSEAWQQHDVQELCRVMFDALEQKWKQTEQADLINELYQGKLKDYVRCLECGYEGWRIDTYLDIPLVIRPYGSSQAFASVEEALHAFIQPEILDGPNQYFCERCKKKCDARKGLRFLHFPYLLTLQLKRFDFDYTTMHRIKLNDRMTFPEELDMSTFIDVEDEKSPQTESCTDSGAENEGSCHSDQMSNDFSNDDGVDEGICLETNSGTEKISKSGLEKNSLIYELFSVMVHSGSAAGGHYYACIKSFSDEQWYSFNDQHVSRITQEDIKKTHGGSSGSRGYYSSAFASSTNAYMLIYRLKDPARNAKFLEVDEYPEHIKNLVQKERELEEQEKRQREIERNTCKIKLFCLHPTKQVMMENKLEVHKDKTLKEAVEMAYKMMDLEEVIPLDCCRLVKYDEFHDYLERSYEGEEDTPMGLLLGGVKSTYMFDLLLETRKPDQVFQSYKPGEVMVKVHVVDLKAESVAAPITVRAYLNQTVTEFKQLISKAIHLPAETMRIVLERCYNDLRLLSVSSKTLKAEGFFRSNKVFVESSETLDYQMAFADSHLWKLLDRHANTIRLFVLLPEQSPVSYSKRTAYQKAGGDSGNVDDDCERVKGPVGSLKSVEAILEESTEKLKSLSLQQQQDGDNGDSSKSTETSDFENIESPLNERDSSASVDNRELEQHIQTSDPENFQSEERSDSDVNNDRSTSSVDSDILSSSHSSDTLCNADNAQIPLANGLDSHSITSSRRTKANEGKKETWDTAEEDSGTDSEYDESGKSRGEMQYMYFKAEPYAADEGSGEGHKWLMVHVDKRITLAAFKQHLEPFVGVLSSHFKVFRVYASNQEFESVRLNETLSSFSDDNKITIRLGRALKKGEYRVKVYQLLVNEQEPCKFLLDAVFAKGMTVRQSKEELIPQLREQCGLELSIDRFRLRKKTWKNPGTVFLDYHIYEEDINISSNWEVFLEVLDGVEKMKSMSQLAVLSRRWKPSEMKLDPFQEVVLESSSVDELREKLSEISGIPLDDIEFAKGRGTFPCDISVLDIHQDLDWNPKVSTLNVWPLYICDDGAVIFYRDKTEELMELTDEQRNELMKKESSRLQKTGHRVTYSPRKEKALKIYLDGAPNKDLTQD
Summary of the method: as §1

[4] = molecular target: T3, USP48 (UniProt Q86UV5)
T3 sequence (whole entry): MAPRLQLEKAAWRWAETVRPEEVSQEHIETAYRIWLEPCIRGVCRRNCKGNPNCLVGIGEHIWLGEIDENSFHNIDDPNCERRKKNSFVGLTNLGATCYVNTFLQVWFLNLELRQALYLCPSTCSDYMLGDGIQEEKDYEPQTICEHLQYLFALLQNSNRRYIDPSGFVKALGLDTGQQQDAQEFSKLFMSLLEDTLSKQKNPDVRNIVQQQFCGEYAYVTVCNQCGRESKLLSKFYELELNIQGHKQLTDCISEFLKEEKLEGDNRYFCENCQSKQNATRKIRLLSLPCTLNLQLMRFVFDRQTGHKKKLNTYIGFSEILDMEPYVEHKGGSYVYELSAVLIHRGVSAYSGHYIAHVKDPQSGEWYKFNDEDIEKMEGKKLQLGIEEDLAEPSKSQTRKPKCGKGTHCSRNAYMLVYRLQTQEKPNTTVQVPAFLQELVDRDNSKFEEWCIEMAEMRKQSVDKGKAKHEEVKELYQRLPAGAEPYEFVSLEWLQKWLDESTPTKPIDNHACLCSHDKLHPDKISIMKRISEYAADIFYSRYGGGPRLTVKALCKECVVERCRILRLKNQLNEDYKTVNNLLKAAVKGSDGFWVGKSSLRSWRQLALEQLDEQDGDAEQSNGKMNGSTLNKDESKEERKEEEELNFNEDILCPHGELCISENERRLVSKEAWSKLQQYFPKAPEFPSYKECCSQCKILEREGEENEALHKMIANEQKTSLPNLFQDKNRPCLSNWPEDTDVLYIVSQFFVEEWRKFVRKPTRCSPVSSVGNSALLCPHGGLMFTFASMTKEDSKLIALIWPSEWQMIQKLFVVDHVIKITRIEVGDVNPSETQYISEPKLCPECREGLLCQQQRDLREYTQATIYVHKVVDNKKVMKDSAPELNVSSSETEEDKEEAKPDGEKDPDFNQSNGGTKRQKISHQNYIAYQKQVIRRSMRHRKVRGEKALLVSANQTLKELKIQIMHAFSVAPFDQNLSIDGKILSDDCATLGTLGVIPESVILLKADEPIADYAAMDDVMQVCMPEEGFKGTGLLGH
Summary of the method: as §1

[5] = molecular target: T4, USP5 (UniProt P45974)
T4 sequence (whole entry): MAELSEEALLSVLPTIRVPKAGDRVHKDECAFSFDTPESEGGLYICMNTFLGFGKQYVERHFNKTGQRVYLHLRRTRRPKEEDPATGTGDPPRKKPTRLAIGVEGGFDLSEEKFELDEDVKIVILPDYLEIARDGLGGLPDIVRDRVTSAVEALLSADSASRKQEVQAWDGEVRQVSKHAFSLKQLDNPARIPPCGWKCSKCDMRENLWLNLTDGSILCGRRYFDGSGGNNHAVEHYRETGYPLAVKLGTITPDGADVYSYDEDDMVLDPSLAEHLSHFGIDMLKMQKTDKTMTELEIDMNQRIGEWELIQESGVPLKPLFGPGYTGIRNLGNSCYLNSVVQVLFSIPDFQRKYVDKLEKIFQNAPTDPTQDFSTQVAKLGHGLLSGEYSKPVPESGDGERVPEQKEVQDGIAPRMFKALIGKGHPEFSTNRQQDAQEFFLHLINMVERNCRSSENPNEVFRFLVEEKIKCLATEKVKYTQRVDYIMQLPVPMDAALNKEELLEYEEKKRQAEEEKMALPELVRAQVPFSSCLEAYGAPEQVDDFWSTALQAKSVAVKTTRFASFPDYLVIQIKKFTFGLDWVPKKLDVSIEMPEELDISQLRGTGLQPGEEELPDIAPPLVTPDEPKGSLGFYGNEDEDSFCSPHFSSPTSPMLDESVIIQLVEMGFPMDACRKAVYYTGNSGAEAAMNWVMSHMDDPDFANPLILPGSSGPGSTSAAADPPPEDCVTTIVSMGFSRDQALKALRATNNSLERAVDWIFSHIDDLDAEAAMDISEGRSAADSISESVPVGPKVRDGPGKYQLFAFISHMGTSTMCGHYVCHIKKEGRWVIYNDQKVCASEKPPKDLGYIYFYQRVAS
Summary of the method: as §1

[6] = molecular target: USP54 (UniProt Q70EL1)
USP54, sequence (Q70EL1 whole entry): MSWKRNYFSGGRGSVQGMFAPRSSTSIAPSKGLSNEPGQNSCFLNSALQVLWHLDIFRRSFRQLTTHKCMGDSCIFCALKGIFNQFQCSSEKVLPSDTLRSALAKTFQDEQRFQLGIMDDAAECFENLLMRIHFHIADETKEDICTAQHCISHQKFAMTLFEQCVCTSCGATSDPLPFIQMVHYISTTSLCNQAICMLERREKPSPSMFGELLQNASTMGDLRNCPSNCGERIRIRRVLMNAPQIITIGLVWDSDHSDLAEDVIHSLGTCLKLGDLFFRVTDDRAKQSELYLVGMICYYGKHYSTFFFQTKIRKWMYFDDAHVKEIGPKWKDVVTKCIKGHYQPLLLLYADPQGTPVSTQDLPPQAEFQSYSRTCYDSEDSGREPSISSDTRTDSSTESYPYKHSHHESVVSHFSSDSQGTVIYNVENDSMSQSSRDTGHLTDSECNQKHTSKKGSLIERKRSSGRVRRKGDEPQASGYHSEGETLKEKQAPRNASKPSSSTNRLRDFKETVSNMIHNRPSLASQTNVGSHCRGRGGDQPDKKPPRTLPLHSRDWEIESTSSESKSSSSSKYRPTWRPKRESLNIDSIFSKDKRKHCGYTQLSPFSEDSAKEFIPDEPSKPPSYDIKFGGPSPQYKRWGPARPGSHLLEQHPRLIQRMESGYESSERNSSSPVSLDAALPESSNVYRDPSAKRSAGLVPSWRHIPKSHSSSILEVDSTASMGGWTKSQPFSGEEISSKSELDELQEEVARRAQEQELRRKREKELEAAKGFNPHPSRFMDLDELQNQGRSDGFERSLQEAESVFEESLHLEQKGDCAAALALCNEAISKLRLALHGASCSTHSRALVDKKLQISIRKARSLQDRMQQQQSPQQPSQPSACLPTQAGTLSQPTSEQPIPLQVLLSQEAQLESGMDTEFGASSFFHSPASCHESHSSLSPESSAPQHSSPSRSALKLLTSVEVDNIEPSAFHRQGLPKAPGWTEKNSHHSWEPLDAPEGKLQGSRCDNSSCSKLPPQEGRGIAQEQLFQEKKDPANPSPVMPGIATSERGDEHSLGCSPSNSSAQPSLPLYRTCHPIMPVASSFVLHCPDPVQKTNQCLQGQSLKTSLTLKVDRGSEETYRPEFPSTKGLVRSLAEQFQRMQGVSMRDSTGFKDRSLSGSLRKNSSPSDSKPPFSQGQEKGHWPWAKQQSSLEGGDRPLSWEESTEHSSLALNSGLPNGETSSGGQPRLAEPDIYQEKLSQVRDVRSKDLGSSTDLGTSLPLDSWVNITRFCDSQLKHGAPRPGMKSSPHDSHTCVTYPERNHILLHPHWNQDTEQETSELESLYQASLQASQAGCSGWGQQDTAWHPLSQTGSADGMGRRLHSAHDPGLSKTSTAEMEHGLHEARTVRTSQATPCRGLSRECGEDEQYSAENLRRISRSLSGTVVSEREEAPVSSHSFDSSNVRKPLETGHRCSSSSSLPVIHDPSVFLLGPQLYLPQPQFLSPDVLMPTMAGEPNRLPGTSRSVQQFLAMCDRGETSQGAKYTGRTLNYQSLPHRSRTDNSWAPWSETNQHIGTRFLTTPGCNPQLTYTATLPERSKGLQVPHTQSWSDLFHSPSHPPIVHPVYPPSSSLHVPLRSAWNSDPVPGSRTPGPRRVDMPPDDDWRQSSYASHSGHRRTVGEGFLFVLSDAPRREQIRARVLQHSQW
Summary of the method: as §1

[7] = molecular target: USP7 (UniProt Q93009)
USP7, sequence (Q93009 whole entry, looked up): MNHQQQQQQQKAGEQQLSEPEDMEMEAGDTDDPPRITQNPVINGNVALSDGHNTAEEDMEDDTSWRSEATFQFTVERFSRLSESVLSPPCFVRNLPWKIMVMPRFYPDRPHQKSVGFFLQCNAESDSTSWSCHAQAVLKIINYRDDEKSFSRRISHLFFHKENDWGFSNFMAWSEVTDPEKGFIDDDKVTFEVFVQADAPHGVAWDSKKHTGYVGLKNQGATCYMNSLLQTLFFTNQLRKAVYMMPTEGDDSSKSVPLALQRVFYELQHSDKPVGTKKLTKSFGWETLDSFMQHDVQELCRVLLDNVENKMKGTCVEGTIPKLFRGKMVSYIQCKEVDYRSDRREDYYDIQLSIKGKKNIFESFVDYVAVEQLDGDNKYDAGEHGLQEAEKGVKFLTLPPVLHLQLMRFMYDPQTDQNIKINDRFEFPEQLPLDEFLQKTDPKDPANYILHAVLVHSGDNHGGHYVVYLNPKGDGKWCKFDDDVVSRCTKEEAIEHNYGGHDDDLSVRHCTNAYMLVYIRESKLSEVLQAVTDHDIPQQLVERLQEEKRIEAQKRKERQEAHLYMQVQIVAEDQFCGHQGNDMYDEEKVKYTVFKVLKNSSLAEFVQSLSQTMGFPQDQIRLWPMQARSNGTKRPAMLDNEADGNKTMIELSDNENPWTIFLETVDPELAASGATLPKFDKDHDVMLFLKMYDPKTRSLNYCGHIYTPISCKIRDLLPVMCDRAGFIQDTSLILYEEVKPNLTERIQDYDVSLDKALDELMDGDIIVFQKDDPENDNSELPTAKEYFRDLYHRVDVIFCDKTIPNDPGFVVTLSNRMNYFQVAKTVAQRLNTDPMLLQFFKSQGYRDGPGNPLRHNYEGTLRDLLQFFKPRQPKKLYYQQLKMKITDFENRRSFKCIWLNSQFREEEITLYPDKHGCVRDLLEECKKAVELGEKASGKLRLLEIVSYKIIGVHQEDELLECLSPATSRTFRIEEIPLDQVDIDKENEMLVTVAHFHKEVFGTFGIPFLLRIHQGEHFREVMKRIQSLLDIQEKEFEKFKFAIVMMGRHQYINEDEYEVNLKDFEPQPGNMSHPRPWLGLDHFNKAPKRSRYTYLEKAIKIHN
Summary of the method: as §1

[8] = molecular target: T5, USP8 (UniProt P40818)
T5 sequence (whole entry): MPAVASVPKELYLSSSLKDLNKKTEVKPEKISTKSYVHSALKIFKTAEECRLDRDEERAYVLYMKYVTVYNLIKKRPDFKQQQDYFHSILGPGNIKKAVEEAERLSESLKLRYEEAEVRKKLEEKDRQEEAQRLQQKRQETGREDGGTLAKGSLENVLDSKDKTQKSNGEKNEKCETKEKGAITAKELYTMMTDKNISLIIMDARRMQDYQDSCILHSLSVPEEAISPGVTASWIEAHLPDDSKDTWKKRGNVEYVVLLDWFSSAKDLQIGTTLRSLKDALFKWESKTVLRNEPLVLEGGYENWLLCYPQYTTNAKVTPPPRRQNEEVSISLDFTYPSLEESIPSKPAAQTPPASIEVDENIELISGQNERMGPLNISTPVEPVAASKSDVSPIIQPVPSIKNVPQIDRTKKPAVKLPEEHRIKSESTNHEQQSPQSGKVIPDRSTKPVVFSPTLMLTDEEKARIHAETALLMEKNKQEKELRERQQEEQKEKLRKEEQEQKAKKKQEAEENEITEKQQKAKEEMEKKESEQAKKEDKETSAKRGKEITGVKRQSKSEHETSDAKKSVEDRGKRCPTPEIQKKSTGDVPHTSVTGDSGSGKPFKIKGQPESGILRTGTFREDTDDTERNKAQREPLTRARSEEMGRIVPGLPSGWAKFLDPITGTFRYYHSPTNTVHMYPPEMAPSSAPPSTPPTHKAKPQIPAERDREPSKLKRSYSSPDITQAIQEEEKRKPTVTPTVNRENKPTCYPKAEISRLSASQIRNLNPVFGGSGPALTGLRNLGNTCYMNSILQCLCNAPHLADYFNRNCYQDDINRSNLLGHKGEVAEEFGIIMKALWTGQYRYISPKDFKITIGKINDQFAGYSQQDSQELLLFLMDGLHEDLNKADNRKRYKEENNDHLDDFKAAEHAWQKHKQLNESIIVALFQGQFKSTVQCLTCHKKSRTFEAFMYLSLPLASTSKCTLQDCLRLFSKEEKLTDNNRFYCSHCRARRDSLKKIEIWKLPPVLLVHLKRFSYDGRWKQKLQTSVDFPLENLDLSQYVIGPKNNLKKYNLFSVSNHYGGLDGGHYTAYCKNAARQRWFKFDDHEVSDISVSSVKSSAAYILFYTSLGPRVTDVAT
Summary of the method: as §1

[9] = molecular target: USP9X (UniProt Q93008)
Summary of the method: as §1

[10] = molecular target: UniProt O00487
UniProt O00487, sequence (O00487 whole entry): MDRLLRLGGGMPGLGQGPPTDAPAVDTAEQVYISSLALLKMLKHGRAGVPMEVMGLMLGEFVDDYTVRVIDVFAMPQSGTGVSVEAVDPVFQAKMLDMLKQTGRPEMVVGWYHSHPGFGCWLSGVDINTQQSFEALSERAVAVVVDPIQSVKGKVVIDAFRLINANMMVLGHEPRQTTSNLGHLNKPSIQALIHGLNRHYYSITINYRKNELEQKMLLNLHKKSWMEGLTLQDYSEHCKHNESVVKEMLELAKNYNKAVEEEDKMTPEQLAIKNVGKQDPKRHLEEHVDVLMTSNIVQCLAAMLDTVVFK
Summary of the method: as §1

Measured: log2 ratio of Biotin-Ahx-Ub-VS probe labelling

CC(NC(=O)CCl)c1ccc2[nH]ncc2c1 (stereo not given)
inactive: [1] 0.605 | [2] -0.239 | [3] 0.0542 | [4] -0.411 | [5] -0.557 | [6] 0.532 | [7] -0.578 | [8] -0.403 | [9] -0.429 | [10] -0.121

O=C(CCl)N[C@H]1CC[C@@H](CO)CC1
inactive: [1] 0.163 | [2] -0.593 | [3] -0.113 | [4] -0.534 | [5] -0.644 | [6] 1 | [7] -0.752 | [8] -0.969 | [9] -0.905 | [10] -0.163

From the supplement of paper PMC11732987, “Enantioselective OTUD7B fragment discovery through chemoproteomics screening and high-throughput optimisation” (Communications Chemistry, 2025)
